# Only some compounds are listed: those with a hit (about 3.2% of all), similar ones and a draw of the others.
# Bst PK mod: alters activity of Bacillus stearothermophilus pyruvate kinase. 51,000 compounds, 1.2% hits. purified pyruvate kinase, luminescence ATP production; ribose 5-phosphate activator present at AC10. Potency, µM; in the data active means potency below about 11 µM; inconclusive means mostly about 12 µM to 25 µM;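 the screen sought inhibitors and activators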;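 further: scaled between full activation by ribose 5 phosphate and full inhibition by luteolin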
# Luciferase inh: blocks Photinus pyralis firefly luciferase activity | 72,000 compounds, 2.2% hits | AID 411 | P08659 | purified firefly luciferase, luminescence, 8 min | Potency, µM (top dose mostly 57.1 µM), without a hit: at the highest dose activity change, negative = inhibition, usual class: inhibitors; active means well fitted inhibition curve with a large enough effect; inconclusive means small, poorly fitted or top-dose-only effect; further: on the % scale 0 is the no-effect control and ±100 the full control effect; nearly all actives have a fitted effect of over 40% in size
#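 Here, luciferase activity is measured as luminescence following an 8 min room-temperature reaction at 10 uM ATP, pH 7.2. Every library sample is titrated.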
# GBA mod: alters purified human glucocerebrosidase activity. P04062. purified enzyme, resorufin glucoside fluorescence (screen aimed at inhibitors), 20 min. Potency, µM. AID 360. 48,000 compounds, 1.1% hits; in the data active means potency below about 15 µM; inconclusive means mostly about 16 µM to 33 µM;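 further: the screen sought inhibitors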
# Target sequence (P04062 whole entry, looked up): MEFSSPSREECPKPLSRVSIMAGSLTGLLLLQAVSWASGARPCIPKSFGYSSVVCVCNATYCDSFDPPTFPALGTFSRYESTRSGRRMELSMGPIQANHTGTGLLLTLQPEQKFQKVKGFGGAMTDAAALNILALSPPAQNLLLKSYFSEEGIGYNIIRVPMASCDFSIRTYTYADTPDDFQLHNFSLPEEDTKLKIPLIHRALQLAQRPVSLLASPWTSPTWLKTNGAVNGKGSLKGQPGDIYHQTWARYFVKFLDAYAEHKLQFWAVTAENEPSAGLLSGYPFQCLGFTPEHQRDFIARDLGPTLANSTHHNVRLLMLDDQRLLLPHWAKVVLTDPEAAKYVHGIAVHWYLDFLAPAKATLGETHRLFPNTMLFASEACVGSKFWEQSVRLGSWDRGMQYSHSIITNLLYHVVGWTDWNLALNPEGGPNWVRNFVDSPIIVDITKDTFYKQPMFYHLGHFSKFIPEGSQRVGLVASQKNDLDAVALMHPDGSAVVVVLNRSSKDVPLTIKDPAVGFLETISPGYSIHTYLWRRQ
#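 Compounds titrated against 0.2 nM normal enzyme, 30 uM resorufin beta-D-glucopyranoside substrate, citrate/phosphate buffer with taurocholate and tween-20, pH 5.9. Reaction ran 20 min at room temperature; fluorescence (Ex 548/Em 600) gave AC50.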
# The depositor's hits bear a star; i = inactive; ? = inconclusive; nt = no result given; ! = not active in a repeat; [ ] = dose if it differs, or a comment. Potency means the concentration at half of the fitted maximal effect.
SMILES,Bst PK mod,Luciferase inh,GBA mod
CC(=O)OC[C@@H]1O[C@H](C/C=N\OC[C@@H](O)[C@H]2O[C@H]3OC(C)(C)O[C@H]3[C@@H]2O)C=C[C@@H]1OC(C)=O,nt,-1%[11.4 µM],nt
N#Cc1nc(Cc2ccccc2)oc1N1CCN(c2ccccc2)CC1,>57,4%,>77
COc1ccc(NC(=O)c2ccco2)c(OC)c1,>57,-7%,>77
O=C(Nc1ccc(N2CCCC2)cc1)c1cccc(F)c1,?,3.2µM*,>77
Cc1nn(-c2ccccn2)c2c1-c1nc(N)ncc1CC2,?,10µM*,>77
Cn1c(=O)c2[nH]c(CS(=O)(=O)Cc3nc4c([nH]3)c(=O)n(C)c(=O)n4C)nc2n(C)c1=O,nt,2%[11.4 µM],nt
O=C(Nc1cccnc1)c1ccc(NC(=O)c2ccco2)cc1,>57,0%,?
CN(C)c1ccc(Nc2nc(-c3cccnc3)cs2)cc1,nt,0.63µM*,nt
O=C(Nc1ccc2nsnc2c1)c1cccs1,>57,-4%,>77
C/C(=C\C(=O)Nc1nccs1)c1ccccc1,i,25µM*,>77
CC(=O)Nc1ccc(S(=O)(=O)Nc2ccc(N3CCOCC3)cc2)cc1,>57,-12%,>77
COCCOC(=O)c1[nH]c2c(c1C)C(=O)C(C(=O)OC)C(C)C2 (stereo not given),nt,10µM*,nt
CCc1nnc(NC(=O)c2ccc(S(=O)(=O)N(CC(C)C)CC(C)C)cc2)o1,>57,0%,?
Cc1ccccc1-c1nc2cc(N)ccc2o1,?,13µM*,>77
COc1cccc(-c2cncnc2NC2CCNCC2)c1,nt,2%[2.29 µM],nt
CN1C(=O)CSc2ccc(NC(=O)N3CCc4ccccc43)cc21,8.2*,13µM*,>77
Cc1nn2c3c(cnc2c1-c1ccccc1)C(=O)CCC3,>57,1%,>77
CCN1CCN(C(=O)c2ccc(NS(=O)(=O)c3ccccc3)cc2)CC1,>57,-1%,?
c1ccc2c(c1)nnn1c3ccccc3nc21,nt,13µM*,nt
CCOc1ccc(-c2nnc(N)s2)cc1,nt,16µM*,nt
CCCC(=O)Nc1ccc(NC(=O)c2ccccn2)cn1,nt,20µM*,>77
CC(C)(C)N1C(=O)[C@H]2[C@@H]3[C@H](O)[C@H](O)CC(=O)[C@H]3CC[C@H]2C1=O,nt,0%[11.4 µM],nt
CCn1c(/C=N/n2cnnc2)nc2ccccc21,nt,2%,nt
S=C(c1ccc(-c2ccc(Cl)c(Cl)c2)o1)N1CCOCC1,nt,7.9µM*,nt
COc1ccc(OC(=O)c2cc3ccccc3o2)cc1,?,7.9µM*,nt
SMILES,Bst PK mod,Luciferase inh,GBA mod
CC(=O)Nc1ccc(S(=O)(=O)N2CCN(c3nc(NC4CCCC4)c4ccccc4n3)CC2)cc1,nt,1%,nt
CCC(=O)c1ccc(OCC(=O)O)cc1,>57,-5%,>77
CC1=C(C#N)C(c2ccoc2)C(C(=O)OCc2ccccc2)=C(N)S1 (stereo not given),>57,0%,12*
O=C(O)CCNc1ccccc1C(=O)O,nt,1%[11.4 µM],nt
O=C(COc1ccccc1Cl)Nc1ccc2c(c1)OCCO2,nt,10µM*,nt
Nc1nc(Nc2cccc3ccccc23)nc(C2CCCC2=O)n1 (stereo not given),nt,-1%,1.5*
O=C(Cc1cc(=O)[nH]c(=O)[nH]1)N1CCC(Cc2ccccc2)CC1,nt,10µM*,nt
CCCn1nc(NS(=O)(=O)c2ccccc2)c2cc3ccccc3nc21,>57,2%,>77
CS(=O)(=O)N1CCC2(CCCN(c3ccccn3)C2)CC1,nt,-1%[11.4 µM],nt
CCOC(=O)c1c(NC(=O)c2ccco2)sc2c1CCCCC2,nt,-10%,nt
Cc1cccn2cc(-c3ccc(F)cc3)nc12,nt,7.9µM*,nt
O=C(Nc1ccc(CN2CCOCC2)cc1)c1cccs1,nt,25µM*,>77
O=c1c2ccccc2nc2c3ccccc3c3nncn3n12,0.9*,2%,>77
CCOc1cc(-c2nc(-c3ccccc3OC)no2)cc(OCC)c1OCC,>57,1%,>77
CC(=O)N[C@@H](C(=O)O)C(C)(C)SN=O,nt,1%,nt
COc1ccc(NC(=O)CN2c3cccc4cccc(c34)S2(=O)=O)cc1,1.4*,0%,>77
O=C(NCCN1CCOCC1)c1cccs1,>57,-1%,>77
COc1cccc(NC(=O)c2cccs2)c1,nt,?,>77
CN(C)c1nc(Nc2ccc(Cl)cc2)nc(OCC#N)n1,1.7*,2%,>77
CCN(CC)S(=O)(=O)c1ccc2c(c1)c(=O)c(C(=O)NCCN(C)CCc1ccccc1)cn2C,>57,2%,5.6*
COc1ccc(-c2csc(C3=C(O)CN(Cc4ccc(S(N)(=O)=O)cc4)C3=N)n2)cc1OC,>57,-4%,>77
COC(=O)[C@@H]1CC[C@H](C)[C@@H](c2ccc(C)cc2)N1C(=O)c1ccc(/C=N\O[C@@H](C)CN2CCCCc3nc(C)c(C)cc32)cc1,nt,0%[11.4 µM],nt
CCN(CC)[C@@H](C)C(=O)N1c2ccccc2Sc2ccccc21,nt,1%,nt
CCN1CCN(c2ccc(NC(=O)c3cccc4ncccc34)cc2)CC1,>57,-1%,8.7*
CCC(C(=O)Nc1nccs1)c1ccccc1 (stereo not given),nt,-3%,nt
SMILES,Bst PK mod,Luciferase inh,GBA mod
CCOC(=O)c1cccc(NC(=O)C2CCCN2S(=O)(=O)c2cccc3cccnc23)c1 (stereo not given),nt,0%,nt
COc1cc(C(=O)OC(C)C(=O)N2CCc3ccccc3C2)ccc1OCC(=O)N1CCOCC1 (stereo not given),11*,-2%,>77
C[C@H](CCC(=O)NN)[C@@H]1CC[C@@H]2[C@H]3CC[C@H]4C[C@@H](O)CC[C@@]4(C)[C@@H]3CC[C@]21C,nt,-1%[11.4 µM],nt
COc1ccccc1-c1ccc2ncnc(N3CCNCC3)c2c1,nt,0%[2.29 µM],nt
COCCn1c(=O)c(-c2ccc(Cl)cc2)nc2cnc(N3CCNCC3)nc21,nt,-1%[11.4 µM],nt
c1ccc(CCc2ccccc2-c2nc(-c3ccccn3)no2)cc1,nt,1%,>77
CN1[C@H](CC(=O)c2ccccc2)CCC[C@H]1C[C@@H](O)c1ccccc1,nt,2%[11.4 µM],nt
O=C(COC(=O)C1CCCN1S(=O)(=O)c1ccc(Cl)cc1)Nc1ccc2c(c1)OCO2 (stereo not given),i,-2%,?
Cc1ccc(-c2nnc(N(C)C(=O)c3cccnc3)s2)cn1,>57,-2%,>77
C/C(=N/Nc1nc(C)cc(=O)[nH]1)C(=O)O,nt,0%[11.4 µM],nt
CCNc1ncc2nc(C)c(=O)n(CCc3ccccc3)c2n1,nt,1%[11.4 µM],nt
COc1cccc(N=Cc2ccc(O)cc2O)c1,nt,-2%,nt
COc1ccc(-c2cc(C(=O)N3CCOCC3)no2)cc1OC,>57,-8%,>77
COc1ccc(-c2nnc(-c3cccs3)o2)cc1OC,nt,13µM*,nt
CN(C)c1ncnc2ccc(-c3ccccc3C#N)cc12,nt,2%[2.29 µM],nt
CCNc1ncc2ncc(=O)n(Cc3cccs3)c2n1,nt,0%[11.4 µM],nt
COc1ccc(Nc2nc(N)nc(CN3CCc4ccccc4C3)n2)cc1,nt,3%,nt
O=C(Nc1nc2c(s1)C(=O)CCC2)c1ccccc1,nt,13µM*,nt
COc1ccc(-c2noc(-c3ccccc3C(=O)Nc3cccc(OC)c3)n2)cc1,nt,?,>77
CCn1c(COc2ccccc2C)nnc1SCC(=O)O,>57,2%,>77
O[C@H](CN1CCN(c2cccc(Cl)c2)CC1)C(c1ccccc1)c1ccccc1,nt,-1%,nt

# Screens deposited in PubChem BioAssay by National Center for Advancing Translational Sciences (NCATS).
